High-throughput results: PubChem BioAssay, several laboratories
LMP1 NFkB inh: EBV LMP1-driven NF-kappaB luciferase reporter inhibitors, primary screen, cell-based, luminescence, single point; 0.69% of 350,000 active; inhibition, % at 12.5 µM; LMP1-induced NF-kappaB luciferase reporter cells; in the data active = inhibition above about 41%; inconclusive = no clear call, values can overlap the other calls;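 note: 0% = neutral control wells and 100% = reference inhibitor control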
TWEAK Fn14 block: inhibitors of TWEAK-Fn14 signaling, primary screen, luciferase reporter cells, uHTS; TWEAK-stimulated Fn14 reporter cells, luciferase luminescence, 8 h; inhibition, % at 10 µM; 2% of 360,000 active; in the data active = inhibition above about 50%
TROY NFkB inh: inhibitors of TROY-driven NF-kB signaling, primary screen, Q293 LMP1-TROYcd cells, NF-kB luciferase, uHTS; 0.98% of 360,000 active; Q293 LMP1-TROYcd NF-kB luciferase reporter, 4 h; inhibition, % at 10 µM;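 active = compounds whose plate-normalised and pattern-corrected inhibition of the luciferase reporter signal at the single screening dose is 50% or more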
Peg3 promoter: Peg3 promoter-driven luciferase inhibitors, primary screen, cell-based, HeLa, luciferase luminescence; HeLa PEG-Prom luciferase reporter, overnight; AID 588405, 2011; inhibition, % at 20 µM; 1.7% of 360,000 active;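 active = inhibition of at least 50% at 20 µM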
MITF TRPM1 inh: inhibitors of MITF-dependent TRPM1 promoter reporter, primary screen, cell-based, SK-MEL-5, single point, luciferase. SK-MEL-5 TRPM1 promoter luciferase, 24 h. inhibition, % at 12.5 µM. 0.83% of 330,000 active;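 active = mean inhibition across replicates of 60% or more, whatever share of single replicates reaches that level; inconclusive = some that reach 60%, reason not given; inactive = mean inhibition across replicates below 60%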
Shn3 inh set2: reduction of Shn3 3'UTR firefly luciferase signal, primary screen, Schnurri-3 inhibitor project, cell-based, Clone20 osteoblasts, set 2 | Clone20 osteoblast Shn3 3'UTR firefly luciferase, 24 h | inhibition, % at 12.5 µM | 0.52% of 360,000 active | AID 588674, 2011;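 active = mean inhibition of at least 75% with every replicate also reaching 75%; inconclusive = mean inhibition at least 75% but some replicate below; inactive = mean inhibition below 75%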;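 note: 0% = median of neutral control wells and 100% = pilot-screen positive control compound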
* hit, by the source's call; ? = inconclusive; nt = not tested or not shown. The list is not random: actives were taken first. Their share in the collection is about 4.1%.

SMILES	LMP1 NFkB inh	TWEAK Fn14 block	TROY NFkB inh	Peg3 promoter	MITF TRPM1 inh	Shn3 inh set2
O=C(C=P(c1ccccc1)(c1ccccc1)c1ccccc1)c1ccccc1-c1ccccc1C(=O)C=P(c1ccccc1)(c1ccccc1)c1ccccc1	38.4	47.2	30.7	99.5*	82.3*	72.5
O=C(Nc1cccc(S(=O)(=O)N2CCCCC2)c1)c1ccc2c(=O)n3c(nc2c1)CCCCC3	11.0	71.3*	55.1*	89.9*	51.8	63.4
CCN(CC)S(=O)(=O)c1ccc(-c2nnc(SCC(=O)N3CCOCC3)o2)cc1	-5.9	-8.8	-13.1	2.0	-1.6	-7.3
CCc1nc2ccc(C(=O)NC3CCN(Cc4ccccc4)CC3)cn2c1N(CC)Cc1cccc(Br)c1	nt	-2.6	19.2	94.3*	nt	-3.0
Cc1ccc(C2(CCNS(=O)(=O)c3ccc(C)cc3)CCOC(C(C)C)C2)cc1 (stereo not drawn)	0.8	5.8	18.6	9.6	4.6	30.0
CN(C(=O)C=Cc1ccco1)c1ccccc1	-10.2	8.1	-3.0	-17.5	1.1	-6.0
COc1ccc(CN2CCC(C(=O)NC(C)c3cccc4ccccc34)CC2)cc1 (stereo not drawn)	nt	-2.4	4.5	-8.6	nt	-17.4
CCOc1cccc(/C=C/c2ccc3cccc(O)c3n2)c1O	-2.3	2.2	-67.2	96.6*	-18.6	-13.6
O=C(COC(=O)C12CC3CC(CC(O)(C3)C1)C2)Nc1ccccc1OC(F)F	-2.8	0.2	2.6	10.1	-9.2	6.0
CC[C@@H](C)[C@H](CNC)NC[C@@H](Cc1cccc2ccccc12)NCCc1cccc(C(F)(F)F)c1	-6.2	-55.6	-9.4	102.6*	97.8*	97.3*
O=C(CCCC(=O)N(c1ccc2c(c1)OCCO2)C(C(=O)NC1CCCCC1)c1ccc(Cl)cc1)Nc1ccccn1 (stereo not drawn)	2.3	62.5*	3.1	-11.9	-3.0	10.7
CCCCCC(=O)NN=C1CCN(Cc2ccccc2)CC1	-7.5	94.1*	-3.4	10.1	-0.2	-22.5
Cc1noc(C)c1NC(=O)Nc1ccc2c(c1)C(=O)N([C@H](C)CO)C[C@H](C)[C@@H](CN(C)C(=O)NC1CCCCC1)O2	-6.1	-8.7	6.5	-5.4	3.6	-16.8
CC(C)(C)[C@H](N)C(=O)N[C@H]1CCC2C3CC=C4C[C@@H](O)CC[C@]4(C)C3CC[C@@]21C (stereo partly drawn)	-95.2	-220.9	-6.3	96.0*	76.1*	12.1
COc1ccc(Nc2ccnc3ccccc23)cc1	15.0	45.0	12.2	-10.4	-2.6	3.6
N#Cc1ccc(C23OCCN2CCn2c3c3ccccc3[n+]2[O-])cc1 (stereo not drawn)	0.5	-2.8	-15.0	-9.3	25.0	-1.3
CC(=O)OCC(=O)[C@H]1CC[C@H]2[C@@H]3CCC4=CC(=O)CC[C@]4(C)[C@H]3CC[C@]12C	0.8	-4.2	8.2	15.4	7.2	-63.4
COc1ccc(OCCn2c(=N)n(CCO)c3ccccc32)cc1	4.8	8.3	-18.4	9.9	5.7	15.8
CCOc1ccc(C(=O)Nc2cc(-c3nc4ccccc4[nH]3)ccc2Cl)cc1[N+](=O)[O-]	-7.4	36.1	12.6	62.1*	-8.8	-11.1
COc1ccc(NC(=O)c2cncc(Br)c2)cc1S(N)(=O)=O	-1.3	28.7	-12.0	11.6	-8.2	2.4
O=C(NCC(c1ccco1)N1CCCC1)c1cccc(S(=O)(=O)N2CCc3ccccc32)c1 (stereo not drawn)	-7.1	-3.0	10.7	14.1	nt	23.9
O=[N+]([O-])/C=C/c1cn(Cc2ccc(F)cc2)c2ccccc12	13.3	19.0	6.7	53.0*	22.4	32.6
O=C(COc1ccc(Cl)cc1Cl)NC(=O)N1CCCCC1	5.3	61.2*	0.3	-266.7	-92.2	-73.8
COc1cccc(-c2cnc3c(NC=O)cc(-c4cccc(NC(C)=O)c4)cn23)c1	nt	30.3	61.4*	47.5	nt	5.2
CCOc1ccc(Nc2nc(N)c3ccccc3n2)cc1	53.4*	91.6*	61.2*	57.5*	36.3	-6.5
Cc1nn2cc(-c3ccccc3)nc2s1	-1.1	57.0*	8.8	-113.2	-46.4	-28.0
O=C(N/N=C/c1cn(-c2ccccc2)nc1-c1cccs1)c1ccc(Cl)cc1	-4.1	54.6*	-11.2	-41.1	-24.8	-11.3
